Values joined by “and” are separate entries in the source; they are usually repeats but may differ in a detail not shown here. Equal values may be shown once. Records with an inconclusive call do not appear. Where a structure was tested more than once in an assay, its records may differ in their call. Active and inactive are the calls of the source. Rule for the calls, unless noted: active = hit-call score of the fitted dose curve at least 0.9, where 1 is the maximum; inconclusive = response in the unintended direction; inactive = score below 0.9.

Read-out in assay [1]: sulfotransferase 2A1 (SULT2A1), SULT2A1 (gene 6822)
Put plainly: LTEA_HepaRG_SULT2A1: Life Technologies and Expression Analysis (LTEA) Assay for sulfotransferase 2A1 (SULT2A1) using HepaRG (AID 2283531; active = hit-call score of the fitted dose curve at least 0.9, where 1 is the maximum; inactive = score below 0.9). To be noted: mRNA level, 48 h; actives raise or lower the signal. The essentials: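 Gene-expression endpoint in a human liver cell line: SULT2A1 mRNA change after 48 h chemical treatment, curves fitted in both directions relative to 0.5% DMSO vehicle. Concentrations spanned eight half-log steps from 100 uM.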

Read-out in assay [2]: Transforming Growth Factor (TGFA), TGFA (gene 7039)
Nature of the assay: LTEA_HepaRG_TGFA: Life Technologies and Expression Analysis (LTEA) Assay for Transforming Growth Factor (TGFA) using HepaRG (AID 2283532; active = hit-call score of the fitted dose curve at least 0.9, where 1 is the maximum; inactive = score below 0.9). To be noted: mRNA level, 48 h; actives raise or lower the signal. The essentials: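 HepaRG (human liver line), 48 h exposure, 8 conc. half-log down from 100 uM, 0.5% DMSO vehicle, duplicates; serum-free induction medium. TGFA mRNA by TaqMan qRT-PCR, ACTB/GAPDH/POLR2A normalization; gain/loss fit vs DMSO.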

Read-out in assay [3]: Transforming Growth Factor (TGFB1), TGFB1 (gene 7040)
Nature of the assay: LTEA_HepaRG_TGFB1: Life Technologies and Expression Analysis (LTEA) Assay for Transforming Growth Factor (TGFB1) Transporter using HepaRG (AID 2283533; active = hit-call score of the fitted dose curve at least 0.9, where 1 is the maximum; inactive = score below 0.9). The settings on record: mRNA level, 48 h; actives raise or lower the signal. The essentials: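 Eight-point concentration-response (max 100 uM, half-log) in HepaRG under serum-free induction conditions, 48 h. TGFB1 mRNA by qRT-PCR, housekeeping-normalized.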

Read-out in the next assay: TIMP1, TIMP1 (gene 7076)
Put plainly: LTEA_HepaRG_TIMP1: Life Technologies and Expression Analysis (LTEA) Assay for TIMP1 using HepaRG (AID 2283534; active = hit-call score of the fitted dose curve at least 0.9, where 1 is the maximum; inactive = score below 0.9;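 note: TaqMan qRT-PCR signal normalized to ACTB GAPDH and POLR2A housekeeping genes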). The settings on record: mRNA level, 48 h; actives raise or lower the signal. The method in brief: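 TIMP1 induction or repression in HepaRG cells after 48 h chemical exposure (eight concentrations, highest 100 uM), assessed by normalized qRT-PCR with bidirectional fitting to DMSO controls.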

Read-out in assay [4]: Tumor necrosis factor receptor 1 (TNFRSF1A), TNFRSF1A (gene 7132)
Nature of the assay: LTEA_HepaRG_TNFRSF1A: Life Technologies and Expression Analysis (LTEA) Assay for Tumor necrosis factor receptor 1 (TNFRSF1A) using HepaRG (AID 2283535; active = hit-call score of the fitted dose curve at least 0.9, where 1 is the maximum; inactive = score below 0.9). The settings on record: mRNA level, 48 h; actives raise or lower the signal. The essentials: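 Assay uses 48 h chemical treatment of differentiated HepaRG monolayers, tested in duplicate at eight concentrations from 100 uM downward in 0.5% DMSO. mRNA is normalized to ACTB, GAPDH and POLR2A, with induction or suppression fitted relative to vehicle.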

Read-out in assay [5]: Thyroid Hormone Responsive (THRSP), THRSP (gene 7069)
Nature of the assay: LTEA_HepaRG_THRSP: Life Technologies and Expression Analysis (LTEA) Assay for Thyroid Hormone Responsive (THRSP) using HepaRG (AID 2283536; active = hit-call score of the fitted dose curve at least 0.9, where 1 is the maximum; inactive = score below 0.9). The settings on record: mRNA level, 48 h; actives raise or lower the signal. The essentials:
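mRNA induction or loss relative to 0.5% DMSO vehicle was fitted bidirectionally across an eight-point curve whose highest exposure was 100 uM. Human HepaRG liver cells received chemicals in duplicate over 48 h before RNA extraction.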

Read-out in assay [6]: Cellular tumor antigen p53 (Homo sapiens) (UniProt P04637)
Nature of the assay: LTEA_HepaRG_TP53: Life Technologies and Expression Analysis (LTEA) Assay for Tumor Protein P53 (TP53) using HepaRG (AID 2283537; active = hit-call score of the fitted dose curve at least 0.9, where 1 is the maximum; inactive = score below 0.9). To be noted: mRNA level, 48 h; actives raise or lower the signal. The essentials:
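Read-out is TP53 transcript level by microfluidic qRT-PCR, normalised to three housekeeping genes and fitted bidirectionally against DMSO. Human HepaRG cells received compounds for 48 h, highest concentration 100 uM.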

Read-out in assay [7]: UDP glucuronosyltransferase (UGT1A1), UGT1A1 (gene 54658)
Put plainly: LTEA_HepaRG_UGT1A1: Life Technologies and Expression Analysis (LTEA) Assay for UDP glucuronosyltransferase (UGT1A1) using HepaRG (AID 2283538; active = hit-call score of the fitted dose curve at least 0.9, where 1 is the maximum; inactive = score below 0.9). To be noted: mRNA level, 48 h; actives raise or lower the signal. The method in brief: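 Readout is UGT1A1 transcript level by qRT-PCR, normalized to three housekeeping genes, after 48 h chemical treatment of HepaRG cells. Concentrations ran from 100 uM down in half-log steps with 0.5% DMSO, and gain or loss relative to DMSO was fitted.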

Read-out in assay [8]: UDP glucuronosyltransferase (UGT1A6), UGT1A6 (gene 54578)
Put plainly: LTEA_HepaRG_UGT1A6: Life Technologies and Expression Analysis (LTEA) Assay for UDP glucuronosyltransferase (UGT1A6) using HepaRG (AID 2283539; active = hit-call score of the fitted dose curve at least 0.9, where 1 is the maximum; inactive = score below 0.9). To be noted: mRNA level, 48 h; actives raise or lower the signal. The method in brief:
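Measures mRNA change in HepaRG hepatic cells exposed 48 h to chemicals (eight-point, maximum 100 uM, 0.5% DMSO vehicle) in serum-free induction medium. Expression normalized to endogenous controls; DMSO served as negative control and baseline.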

Read-out in assay [9]: X-box binding protein 1 (XBP1), XBP1 (gene 7494)
Put plainly: LTEA_HepaRG_XBP1: Life Technologies and Expression Analysis (LTEA) Assay for X-box binding protein 1 (XBP1) using HepaRG (AID 2283540; active = hit-call score of the fitted dose curve at least 0.9, where 1 is the maximum; inactive = score below 0.9). The settings on record: mRNA level, 48 h; actives raise or lower the signal. The essentials: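 Eight concentrations (half-log, highest 100 uM, 0.5% DMSO) tested in duplicate on HepaRG cells over 48 h in serum-free induction medium; qRT-PCR of XBP1 normalised to ACTB, GAPDH, POLR2A.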

The nature of assay [10]: LTEA_HepaRG_LDH_cytotoxicity: Cytotoxicity Assessment in the Life Technologies and Expression Analysis (LTEA) Assay (AID 2283563).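 For AC50: LDH activity released into spent culture medium as a marker of cell death.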 The essentials: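 Spent-medium LDH after 48 h chemical exposure of HepaRG cells in serum-free induction medium; eight concentrations, half-log dilutions from 100 uM, duplicate wells, fitted upward relative to 0.5% DMSO.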
Assay [11] is described as follows: ATG_XTT_Cytotoxicity: Cytotoxicity Assessment in the Attagene TRANS-FACTORIAL HepG2 Assay (AID 2283584). The essentials:
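24 h chemical exposure of reporter-transfected HepG2; XTT signal loss vs DMSO indicates cytotoxicity.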

The nature of assay [12]: TOX21_p53_BLA_p2_viability: Viability Assessment in the Tox21 HCT-116 p53 Agonism Beta-lactamase Assay, Phase 2 (AID 2283591).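 Note: compound exposure lasted 16 h at 37 °C; actives lower the ATP signal meaning cytotoxicity.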 The essentials:
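Cytotoxicity readout: CellTiter-Glo ATP luminescence, 30 min at room temperature, after the beta-lactamase read. Cells were HCT116 exposed 16 h at 37C to compounds pin-transferred at 217-fold dilution from DMSO stocks.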

Assay [13] deals with Cellular tumor antigen p53 (Homo sapiens) (UniProt P04637). Put plainly: TOX21_p53_BLA_p2_ratio: Tox21 HCT-116 p53 Agonism Beta-lactamase Assay, Ratio, Phase 2 (AID 2283592). The method in brief:
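Human colon HCT116 cells with an inducible p53 beta-lactamase reporter are exposed to test chemicals for 16 h at 37C. Reporter induction is read as the 460/530 nm emission ratio after CCF4-AM loading, normalized to DMSO.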

Assay [14] in a line: TOX21_p53_BLA_p3_viability: Viability Assessment in the Tox21 HCT-116 p53 Agonism Beta-lactamase Assay, Phase 3 (AID 2283593).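 Note: cells exposed to compound for 16 h before reading.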 The method in brief:
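Cellular ATP was quantified by CellTiter-Glo luminescence, read after 30 min at room temperature. Beforehand, HCT116 cells (4000/well) received compound 5 h post-seeding, 217-fold diluted from DMSO, then incubated 16 h at 37C.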

In assay [15] the target is Cellular tumor antigen p53 (Homo sapiens) (UniProt P04637). Nature of the assay: TOX21_p53_BLA_p3_ratio: Tox21 HCT-116 p53 Agonism Beta-lactamase Assay, Ratio, Phase 3 (AID 2283596). The essentials: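 HCT116 p53-bla cells (4000/well) given compound in DMSO (217-fold dilution) after 5 h, incubated 16 h at 37C. CCF4-AM substrate 2 h at room temperature; 460/530 nm emission ratio, gain fitted against DMSO.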
Chain of Cellular tumor antigen p53 (Homo sapiens) (P04637 whole entry, looked up): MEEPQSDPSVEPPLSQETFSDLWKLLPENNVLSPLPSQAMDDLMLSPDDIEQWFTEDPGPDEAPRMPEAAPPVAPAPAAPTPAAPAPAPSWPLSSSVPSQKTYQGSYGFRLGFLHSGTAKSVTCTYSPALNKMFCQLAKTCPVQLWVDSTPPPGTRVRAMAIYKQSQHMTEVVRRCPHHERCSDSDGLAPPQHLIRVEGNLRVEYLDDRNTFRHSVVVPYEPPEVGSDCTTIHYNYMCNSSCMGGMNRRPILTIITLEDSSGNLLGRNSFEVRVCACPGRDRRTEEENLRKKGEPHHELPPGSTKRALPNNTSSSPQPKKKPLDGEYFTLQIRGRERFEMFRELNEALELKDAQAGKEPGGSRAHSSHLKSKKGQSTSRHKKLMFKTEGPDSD

Assay [16] can be described thus: TOX21_p53_BLA_p4_viability: Viability Assessment in the Tox21 HCT-116 p53 Agonism Beta-lactamase Assay, Phase 4 (AID 2283597).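 Note: hits lower the luminescence signal meaning cytotoxicity.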 The essentials:
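Luminescent ATP readout (CellTiter-Glo, 30 min, room temperature) in the same wells as the p53 bla ratio. HCT116 cells were treated for 16 h at 37C with DMSO-dissolved compounds.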

Assay [17] addresses Cellular tumor antigen p53 (Homo sapiens) (UniProt P04637). Put plainly: TOX21_p53_BLA_p5_ratio: Tox21 HCT-116 p53 Agonism Beta-lactamase Assay, Ratio, Phase 5 (AID 2283599). The method in brief: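 Beta-lactamase reporter ratio (blue 460 nm over green 530 nm, 405 nm excitation) after 2 h CCF4-AM loading, in HCT-116 cells exposed 16 h at 37 C to compounds pinned at 217-fold dilution. Increases relative to DMSO baseline scored.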

The nature of assay [18]: TOX21_p53_BLA_p5_viability: Viability Assessment in the Tox21 HCT-116 p53 Agonism Beta-lactamase Assay, Phase 5 (AID 2283600). The essentials:
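Seeded cells (4000/well) settle 5 h before compound addition. Plates then incubate 16 h at 37C, receive FRET substrate for 2 h, and finally CellTiter-Glo, with luminescence measured after a 30 min room-temperature incubation.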

Assay [19] addresses Cellular tumor antigen p53 (Homo sapiens) (UniProt P04637). Put plainly: TOX21_p53_BLA_p4_ratio: Tox21 HCT-116 p53 Agonism Beta-lactamase Assay, Ratio, Phase 4 (AID 2283601). The essentials: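 Signal is the blue/green (460nm/530nm) ratio of cleaved versus uncleaved CCF4-AM substrate, read after 2 h substrate loading. Cells were HCT116 carrying the p53-responsive beta-lactamase reporter, dosed 16 h at 37C, 5% CO2; CellTiter-Glo measured in parallel.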

As to `CCCCOC(=O)c1ccccc1C(=O)OCc1ccccc1`, the outcome in assay [1] is “inactive”; in assay [2], “inactive”; in assay [3], “inactive”; with TIMP1, TIMP1 (gene 7076), “inactive”; in assay [4] it was “inactive”; in [5], “inactive”. The molecule was called inactive in assay [6], in [7], in assay [8], in assay [9], in assay [10] and in assay [11]. Further, the call in assay [12], in [13], in assay [14], in [15], in assay [16] and in [17] was inactive. In addition, the molecule was called inactive in [18].

Consider `CCCCCCCCOC(=O)c1ccc(C(=O)OCCCCCCCC)c(C(=O)OCCCCCCCC)c1`, for which the outcome in assay [1] is “inactive”; in assay [2], “inactive”; in [3], “inactive”; with TIMP1, TIMP1 (gene 7076), “inactive”; in assay [4], “inactive”; in assay [5], “inactive”. For the same molecule, the result in [6], in [7], in [9], in assay [10], in assay [11] and in assay [12] was inactive. For the same molecule, the molecule was called inactive in assay [14], in assay [15], in assay [16], in assay [17], in assay [18] and in assay [19].

With `ClC1=C(Cl)[C@]2(Cl)[C@H]3[C@H]([C@@H]4C=C[C@H]3C4)[C@@]1(Cl)C2(Cl)Cl`, the outcome was “inactive” in assay [2]; “inactive” with TIMP1, TIMP1 (gene 7076); “inactive” in assay [4]; “inactive” in assay [6]; “inactive” in assay [8]; “inactive” in assay [9]. The result in assay [10], in assay [11], in [12], in assay [13], in [14] and in assay [15] was inactive. Further, the outcome in assay [17], in [18] and in assay [19] was inactive. Further, the figures for the AC50 in assay [5], in assay [7] and in [14] were 30.8 µM (active), 6.68 µM (active) and 46 µM (active), respectively.

Regarding `CC(C)COC(=O)c1ccccc1C(=O)OCC(C)C`, the outcome in [2] was “inactive”; in assay [3], “inactive”; in the assay with TIMP1, TIMP1 (gene 7076), “inactive”; in assay [4] it was “inactive”; in assay [5], “inactive”; in assay [7] it was “inactive”. For the same molecule, the molecule was classed as inactive in assay [8], in [9], in assay [10] and in [11].

Turning to `CCCCCCCCn1sccc1=O`, the outcome in assay [2] is “inactive”; in the assay with TIMP1, TIMP1 (gene 7076), “inactive”; in [4], “inactive”; in assay [6], “inactive”; in [7], “inactive”; in assay [9], “inactive”. Also, the result in [11], in [12], in assay [13], in assay [15], in [16] and in assay [17] was inactive. Further, in assay [18], the call was inactive. In addition, the AC50 – broadly, the concentration at which the activity in the assay is half-maximal – is 87.3 µM (active) in assay [5]; 79.7 µM (active) in assay [10]; 20.8 µM (active) in [13]; 41.7 µM (active) and 72.5 µM (active) in assay [14]; 55.1 µM (active) in [15]; 15.4 µM (active) in [16].

With `OCCCBr`, the outcome is “inactive” in [2]; “inactive” with TIMP1, TIMP1 (gene 7076); “inactive” in assay [4]; “inactive” in [5]; “inactive” in assay [6]; “inactive” in [7]. The outcome in [8], in [9], in assay [10], in [11], in assay [12] and in assay [13] was inactive. Further, the result in assay [14], in [15], in assay [16], in assay [17] and in [18] was inactive.

Values taken from PubChem BioAssay (EPA / NIEHS).
